The record followed here is PubChem BioAssay (NCI).

Some test systems named below: NCI-H23 lung; NCI-H226 lung; NCI-H322M lung; HOP-62 NSCLC; NCI-H460 lung; HOP-92 NSCLC; NCI-H522 lung; A549/ATCC NSCLC; 786-0 renal; COLO 205 colon.
What all share (experiment): NCI-60 one-dose screen, 48 h (100 = growth as untreated, 0 = no growth, -100 = all killed)
Common to all, as to conditions: 10 µM unless noted

About 83,000 compounds went through this panel and 20% of them were active in at least one assay; those are over-represented in the sample as a whole.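 Treatment: one concentration, 48 hours, 96-well format. Scoring: percent growth, with anything below 10 considered active.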 The source made the active and inactive calls.

For the compound `Cc1ccc(/C=C/c2c(C(=O)/C=C/c3ccccc3)c(C)nc3ccccc23)cc1`, the growth with NCI-H23 lung was 27.5% (inactive); in the assay on NCI-H226 lung, 43.6% (inactive); in the assay with NCI-H322M lung, 46.8% (inactive); with HOP-62 NSCLC, -18% (active); with NCI-H460 lung it was -9.62% (active); in the assay on HOP-92 NSCLC, 89.4% (inactive). Also, the growth is 11.1% (inactive) with NCI-H522 lung, 30.8% (inactive) in the assay with A549/ATCC NSCLC, 25.8% (inactive) with 786-0 renal and 12.7% (inactive) in the assay with COLO 205 colon.

As for `COc1cc(-c2nc(SCCC(C)C)nc(Nc3ccc(F)cc3)c2C#N)cc(OC)c1OC`, the growth is 84.3% (inactive) with NCI-H23 lung; 90.4% (inactive) in the assay on NCI-H226 lung; 63.2% (inactive) in the assay with NCI-H322M lung; 17.8% (inactive) in the assay with HOP-62 NSCLC; 21.4% (inactive) in the assay with NCI-H460 lung; 72.6% (inactive) in the assay on HOP-92 NSCLC. Further, the growth in the assay on NCI-H522 lung is 75% (inactive); in the assay on A549/ATCC NSCLC it was 28.3% (inactive); in the assay with 786-0 renal, 46.1% (inactive); with COLO 205 colon it was 79.6% (inactive).

`CCNC(=O)Nc1ncccc1OCc1ccc(F)cc1`: the growth is 87.1% (inactive) in the assay on NCI-H23 lung; 106% (inactive) in the assay with NCI-H226 lung; 105% (inactive) in the assay on NCI-H322M lung; 95.3% (inactive) in the assay on HOP-62 NSCLC; 105% (inactive) in the assay on NCI-H460 lung; 108% (inactive) in the assay with HOP-92 NSCLC. Also, the growth was 86.2% (inactive) with NCI-H522 lung, 99% (inactive) in the assay on A549/ATCC NSCLC, 92.8% (inactive) in the assay with 786-0 renal and 115% (inactive) with COLO 205 colon.

Take `Nc1n[nH]c2cccc(C#Cc3cccc(C(=O)Nc4ccc(CN5CCOCC5)c(C(F)(F)F)c4)c3)c12`: the growth with NCI-H23 lung is 33.6% (inactive); in the assay with NCI-H226 lung, 36.5% (inactive); with NCI-H322M lung, 72.2% (inactive); in the assay with HOP-62 NSCLC it was 52.1% (inactive); in the assay on NCI-H460 lung, 44.5% (inactive); in the assay with HOP-92 NSCLC, 35.5% (inactive). Further, the growth in the assay with NCI-H522 lung was 41.9% (inactive); with A549/ATCC NSCLC, 43.4% (inactive); in the assay on 786-0 renal, 8.57% (active); in the assay with COLO 205 colon, 13.1% (inactive).

For `NC(=O)c1c(NC(=O)/C=C/c2cccs2)sc2c1CCC(=O)C2`, the growth with NCI-H23 lung was 17.4% (inactive); in the assay with NCI-H226 lung it was 68.5% (inactive); with NCI-H322M lung, 101% (inactive); in the assay with HOP-62 NSCLC, 87.3% (inactive); in the assay with NCI-H460 lung, 58% (inactive); in the assay on HOP-92 NSCLC it was 42.4% (inactive). In addition, the growth with NCI-H522 lung was -4.08% (active); with A549/ATCC NSCLC, 74.9% (inactive); with 786-0 renal, 70.2% (inactive); with COLO 205 colon, 55.5% (inactive).

As to `Cc1nc2sc(C(=O)Nc3cccc4ccccc34)c(N)c2cc1C(=O)/C=C/c1ccccc1`, the growth with NCI-H23 lung is 9.08% (active); with NCI-H226 lung, -59.4% (active); in the assay on NCI-H322M lung, 24% (inactive); in the assay with HOP-62 NSCLC, -21.1% (active); with NCI-H460 lung, -34.2% (active); in the assay on HOP-92 NSCLC, 28.3% (inactive). Also, the growth with NCI-H522 lung is -33.4% (active); in the assay with A549/ATCC NSCLC, 12.9% (inactive); with 786-0 renal, -55.5% (active); in the assay with COLO 205 colon, -15% (active).

As for `COc1ccc(N2CCN(S(=O)(=O)c3oc(-c4ccccc4)nc3C#N)CC2)cc1`, the growth in the assay with NCI-H23 lung was 57.3% (inactive); with NCI-H226 lung it was 64.5% (inactive); in the assay on NCI-H322M lung, 97.6% (inactive); in the assay on HOP-62 NSCLC, 106% (inactive); with NCI-H460 lung, 94.8% (inactive); in the assay with HOP-92 NSCLC, 101% (inactive). The growth in the assay with NCI-H522 lung is 25.2% (inactive); in the assay with A549/ATCC NSCLC, 99.4% (inactive); with 786-0 renal it was 85.5% (inactive); in the assay with COLO 205 colon it was 80% (inactive).

As for `COc1ccc(-c2cc(-c3cc(OC)c(OC)c(OC)c3)c(C#N)c(=O)n2CCCCC(=O)O)cc1`, the growth is 96.7% (inactive) in the assay with NCI-H23 lung; 104% (inactive) in the assay on NCI-H226 lung; 98.4% (inactive) in the assay with NCI-H322M lung; 96.8% (inactive) in the assay with HOP-62 NSCLC; 96% (inactive) in the assay on NCI-H460 lung; 93.6% (inactive) in the assay with HOP-92 NSCLC. The growth in the assay on NCI-H522 lung is 87.3% (inactive); with A549/ATCC NSCLC it was 93.9% (inactive); in the assay with 786-0 renal, 97.5% (inactive); with COLO 205 colon it was 115% (inactive).

For `N=c1c2c(-c3ccccc3)c(-c3ccccc3)oc2ncn1NC(=O)c1cccnc1`, the growth was 93.2% (inactive) in the assay on NCI-H23 lung; 108% (inactive) with NCI-H226 lung; 98.7% (inactive) in the assay on NCI-H322M lung; 102% (inactive) in the assay on HOP-62 NSCLC; 105% (inactive) with NCI-H460 lung; 91% (inactive) in the assay with HOP-92 NSCLC. For the same compound, the growth was 95.1% (inactive) with NCI-H522 lung, 103% (inactive) in the assay on A549/ATCC NSCLC, 99% (inactive) in the assay on 786-0 renal and 115% (inactive) with COLO 205 colon.

Regarding `CCCCn1c(C(=O)c2c[nH]c3ccccc23)n[nH]c1=S`, the growth with NCI-H23 lung is 92.6% (inactive); with NCI-H226 lung, 92.5% (inactive); in the assay with NCI-H322M lung, 96.7% (inactive); with HOP-62 NSCLC, 86% (inactive); in the assay on NCI-H460 lung it was 98.7% (inactive); in the assay on HOP-92 NSCLC it was 89.4% (inactive). The growth in the assay on NCI-H522 lung was 83.3% (inactive); in the assay on A549/ATCC NSCLC it was 92.3% (inactive); in the assay on 786-0 renal, 102% (inactive); with COLO 205 colon it was 106% (inactive).

Take `COC(=O)c1nc(-c2ccc(C)cc2)oc1S(=O)(=O)c1ccc(Cl)cc1`: the growth is 91.3% (inactive) in the assay with NCI-H23 lung; 96% (inactive) with NCI-H226 lung; 99.6% (inactive) in the assay with NCI-H322M lung; 97.4% (inactive) in the assay on HOP-62 NSCLC; 109% (inactive) with NCI-H460 lung; 95.1% (inactive) with HOP-92 NSCLC. Moreover, the growth is 59.6% (inactive) in the assay with NCI-H522 lung, 100% (inactive) in the assay on A549/ATCC NSCLC, 86.1% (inactive) with 786-0 renal and 70.5% (inactive) in the assay with COLO 205 colon.

As for `Clc1ccc(Nc2nc(Nc3ccc(Cl)cc3)nc(Nc3ccc(-c4cc(-c5cccc(Cl)c5)on4)cc3)n2)cc1`, the growth in the assay on NCI-H23 lung was 88.1% (inactive); in the assay on NCI-H226 lung, 99.9% (inactive); in the assay with NCI-H322M lung, 85.2% (inactive); in the assay on HOP-62 NSCLC, 115% (inactive); in the assay on NCI-H460 lung it was 96.1% (inactive); with HOP-92 NSCLC, 60.4% (inactive). For the same compound, the growth is 88.5% (inactive) in the assay on NCI-H522 lung, 91.3% (inactive) with A549/ATCC NSCLC, 94.6% (inactive) in the assay with 786-0 renal and 90.9% (inactive) in the assay with COLO 205 colon.
